D1 PAM – Potentiators of Human D1 Dopamine Receptor: qHTS; D(1A) dopamine receptor (Homo sapiens), P21728; HEK293 TREx D1 cells, calcium flux, dopamine EC20 potentiation; potentiation, % at 10 µM; 360,000 compounds, 0.036% hits; AID 504651, 2011; in the data active means potentiation above about 30%
Target sequence (P21728 whole entry, looked up): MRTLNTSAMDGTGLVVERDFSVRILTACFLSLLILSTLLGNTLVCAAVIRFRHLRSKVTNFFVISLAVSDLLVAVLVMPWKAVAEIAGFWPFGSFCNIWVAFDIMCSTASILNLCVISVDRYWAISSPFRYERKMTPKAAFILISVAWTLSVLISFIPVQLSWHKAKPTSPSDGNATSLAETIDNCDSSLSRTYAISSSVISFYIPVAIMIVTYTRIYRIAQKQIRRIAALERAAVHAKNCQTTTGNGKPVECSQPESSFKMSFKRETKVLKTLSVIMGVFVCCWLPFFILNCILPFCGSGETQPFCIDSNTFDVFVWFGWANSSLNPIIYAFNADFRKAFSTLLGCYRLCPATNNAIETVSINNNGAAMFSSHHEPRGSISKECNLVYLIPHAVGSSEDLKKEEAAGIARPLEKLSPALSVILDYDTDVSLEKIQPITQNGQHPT
D1 antag – Antagonist of Human D 1 Dopamine Receptor: qHTS. 360,000 compounds, 3.2% hits. HEK293 TREx D1 cells, calcium flux, dopamine EC80; active compounds read low. activity change, negative = inhibition, % at 10 µM. AID 504652, 2011; in the data active means activity change below about -30%
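Cells carrying a force-coupled, tetracycline-inducible human D1 receptor report calcium flux. Each well gets a 10 s baseline, compound with 180 s monitoring, then an EC80 dopamine stimulus with a second 180 s kinetic read.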
TRHR agonist – qHTS for Small Molecule Agonists and Allosteric Enhancers of Human TRH Receptor: Primary Screen for Agonists; Thyrotropin-releasing hormone receptor (Homo sapiens), P34981; TRHR cells, calcium flux fluo-8, FDSS agonist mode; activation, % at 2 µM; 360,000 compounds, 0.18% hits; AID 493084, 2011
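Steps: seed TRHR cells overnight; add fluo-8 no-wash Ca dye, RT 30 min–1.5 h; record 10 s baseline; pin-transfer compounds; monitor fluorescence 1 cycle/s for the agonist window. Calcium increases flag candidate agonists.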
D1 agonist – Allosteric Agonists of the Human D1 Dopamine Receptor: qHTS. 360,000 compounds, 1% hits. AID 504660, 2011. activation, % at 2 µM. D(1A) dopamine receptor (Homo sapiens), P21728. HEK293 T-REx D1 cells, calcium flux, agonist mode
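Agonism was scored from calcium flux recorded over 180 s (1 read/s) after pintool compound addition, following a 10-cycle baseline. Cells were inducible force-coupled HEK293 TREx D1, plated overnight at 30 C and loaded with no-wash calcium dye.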
TRHR enhancer – qHTS for Small Molecule Agonists and Allosteric Enhancers of Human TRH Receptor: Primary Screen for Enhancers. Thyrotropin-releasing hormone receptor (Homo sapiens), P34981. TRHR cells, fluo-8 calcium fluorescence, EC20 TRH enhancement. enhancement, % at 2 µM. 360,000 compounds, 0.66% hits. AID 493056, 2011; in the data active means enhancement above about 30%
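Enhancer read-out: after compound pinning and an initial kinetic agonist-mode read, an EC20 of TRH (10 nM final) was injected and fluo-8 calcium signal (Ex 480/Em 530) followed at 1 s/cycle for 100 cycles in TRHR-expressing cells.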
A number is an active result; 0 = inactive; - = not tested or not shown. In the library only some 4.7% were active in any assay of this set; here they are far more common. Unless noted, no stated cut-off is given here; in the data, active means activation above about 30%; inactive means the rest.

SMILES	D1 PAM	D1 antag	TRHR agonist	D1 agonist	TRHR enhancer
CC(=O)c1ccc(NC(=S)N2CCN(c3cccc(Cl)c3)CC2)cc1	0	-	0	0	0
Cc1cc(C)c(OCCCNC2CCCC2)c(Br)c1	0	0	0	0	0
Cc1ccc(N=C2NC(=O)/C(=C/c3cn(C)c4ccccc34)S2)cc1C	0	-98.5	0	54.1	0
CC(C)NC(=O)C(=O)NCCC1CCCCN1S(=O)(=O)c1cccs1 (stereo not given)	0	-31.5	0	0	0
Cc1ccc(C(=O)NC(=S)NNC(=O)c2cccc([N+](=O)[O-])c2)cc1	0	0	0	50.1	0
CCn1c(SCC(=O)N(C)c2c(N)n(Cc3ccccc3)c(=O)[nH]c2=O)nc2ccccc21	0	0	0	0	31
CC(=O)c1cccc(NC(=O)COC(=O)COc2ccccc2C)c1	0	0	0	0	0
O=C(c1ccco1)N1N=C(c2ccc(Br)cc2)CC1(O)C(F)(F)F (stereo not given)	0	-45.7	0	0	0
CCOc1ccc(CCNC(=O)COC(=O)c2ccc(C)s2)cc1OCC	0	0	0	0	0
CC1CCN(S(=O)(=O)c2ccc(C(=O)N3CCCC(C(F)(F)F)C3)cc2)CC1 (stereo not given)	0	-33	0	0	0
O=C(Nc1cccc(Br)c1)c1ccc(OC2CSC2)cc1	0	-36	0	0	0
Cc1onc(-c2ccccc2Cl)c1C(=O)Nc1ccc(Cl)cn1	0	0	0	0	31
CN1/C(=C\C(=O)COC(=O)c2ccccc2O)C(C)(C)c2ccccc21	0	0	0	0	0
COC(=O)c1c(SCC(=O)Nc2cccc(Cl)c2C)[nH]c2ccccc2c1=O	0	0	0	0	0
COc1cc(OC)c(N(C)C(=O)Cn2ncc3c(=O)oc4ccccc4c32)cc1Cl	0	0	0	0	0
CC1CN(C(=O)C(C)N2CCN(c3ccccc3Cl)CC2)CC(C)O1 (stereo not given)	0	-36.8	0	0	0
CCc1cccc(NS(=O)(=O)c2ccc(-n3cccn3)cc2)c1	0	0	0	0	0
CNC(=O)c1ccccc1NC(=O)C1CC(=O)N(C(C)C)C1 (stereo not given)	0	0	0	0	37
C[N+](C)(C)CCOc1ccc([N+](=O)[O-])cc1	0	-31	0	0	0
Cc1ccc(-c2nc3n(n2)C(c2ccccc2Cl)C=C(c2ccc(Cl)cc2)N3)cc1 (stereo not given)	0	0	0	0	0
CCn1cc(/C=C/C(=O)Nc2c(C)nn(Cc3ccccc3)c2C)cn1	0	0	0	0	35
Cc1cccc(CSCc2ccc(C(=O)NC3CCCC3)o2)c1	0	-46	0	0	0
CCOc1ccc(-c2cc(C(=O)NCc3ccccc3)c3c(-c4ccc(CC)cc4)[nH]nc3n2)cc1	0	0	0	0	0
CCc1nn(CC(=O)NCCN(CC(C)C)CC(C)C)c(=O)c2cc3sc(C)cc3n12	0	0	0	0	55
COc1cc2[nH]c(Cl)c([N+](=O)[O-])c2cc1OC	0	-30.6	0	0	0
SMILES	D1 PAM	D1 antag	TRHR agonist	D1 agonist	TRHR enhancer
Brc1ccc(Nc2c3c(nc4nncn24)CCC3)cc1	0	0	0	0	0
Cc1[nH]c2ccccc2c1SCCNC(=O)c1ccc(F)cc1	0	-34	0	0	0
Cc1cc2c(s1)c1cnn(Cc3c(F)ccc(Cl)c3F)c(=O)c1n2C	0	0	0	0	0
C/C(=N\NC(=O)CSCc1ccccc1Cl)c1cc(O)ccc1O	0	-37	0	0	0
O=[N+]([O-])c1ccc(S(=O)(=O)c2ccccc2)nc1	0	-40	0	0	0
CCOC(=O)Cn1c(=O)n(CC2CCCO2)c2nc(-c3ccccc3Cl)nc(C(N)=O)c21 (stereo not given)	0	0	0	0	0
COc1ccc(C(=O)NC2CC2)cc1OC1CCN(Cc2cnn(C)c2C)CC1	0	0	0	0	0
Oc1ccc(-c2cc(-c3ccc(O)cc3)nc(-c3ccccc3)n2)cc1	0	-40	0	0	0
COc1ccccc1NS(=O)(=O)c1cc(NC(C)=O)ccc1N1CCCCC1	0	0	0	0	0
CN1CCN(C(=S)C(=O)Nc2ccc(Br)cc2)CC1	0	0	0	0	0
NCC12CC3CC(C1)CC(c1ccc(Cl)cc1)(C3)C2	0	0	0	38	0
CCCC(=O)Nc1ccc(C(=O)NCCc2ccc(F)cc2)cc1	0	0	0	0	34.1
O=C(Nc1ccc(C(F)(F)F)cc1)c1ccccc1Br	0	-38	0	0	0
Cc1ccc(S(=O)(=O)NC2CC(=O)N(c3ccc4c(c3)OCCO4)C2)cc1 (stereo not given)	0	0	0	0	0
CCCOc1cccc(C(=O)NC(=S)Nc2ccc(N3CCN(C)CC3)cc2)c1	0	0	0	0	0
Cc1ccc(NC(=O)CSCc2cc(=O)c3ccccc3[nH]2)c(C)c1	0	0	0	0	0
N#Cc1c([N+](=O)[O-])cc([N+](=O)[O-])cc1S(=O)(=O)Cc1ccccc1	0	-35	0	0	0
O=C(NCC1CCOCC1)c1ccc2nc(Cc3cccc(Cl)c3)oc2c1	0	-53	0	0	0
O=C(Cn1c(-c2cccs2)cc2ccccc21)NCCCN1CCN(c2ccccc2F)CC1	0	-62.5	0	0	0
CN(C)S(=O)(=O)c1ccc2c(c1)N(CC(=O)N1CCN(c3cccc(Cl)c3)CC1)CCS2	0	0	0	0	0
O=C(COC(=O)c1cccc([N+](=O)[O-])c1)Nc1ccc(Cl)cn1	0	0	0	0	0
Cc1nnc(C)n1/N=C/c1c(O)ccc2ccccc12	0	0	0	0	0
Cc1ccnc(NS(=O)(=O)c2cc(-c3cc(C)no3)ccc2C)c1	0	0	0	0	0
CSc1ccc(C2NC(=O)c3c(sc4c3CCN(C)C4)N2)cc1 (stereo not given)	-	0	0	34	0
Cc1cccc(N2CCN(C(=O)C3CCN(S(=O)(=O)c4c(C)noc4/C=C/c4ccccc4F)CC3)CC2C)c1 (stereo not given)	0	0	0	0	0
CC(=O)c1cccc(OCC(O)CNCC2COc3ccccc3O2)c1 (stereo not given)	0	-47.6	0	45.0	0
CC(C)(C)C1CCC(OCC(O)CN2CCCC2)CC1 (stereo not given)	0	0	0	33	0
CC1=NN(c2cccc([N+](=O)[O-])c2)C(=O)C1	0	0	0	43.2	0
CC(C)C(=O)Nc1cccc(-c2csc(-c3ccccc3)n2)c1	0	0	0	0	0
